In PubChem BioAssay (NCATS):
Inconclusive results are not listed. Activity calls are given as the source filed them. The call rests on the fitted dose curve; in most records, active means well fitted curve in the direction sought with a large enough effect; inconclusive means small, poorly fitted or top-dose-only effect, or another doubt; inactive means no such curve, though single readings can be large; an effect the other way counts as inactive or inconclusive.

Tests used:
[1] = qHTS Assay for Identifying Gametocytocidal Compounds (AID 743244);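 further: on the % scale 0 is the no-effect control and ±100 the full control effect; actives lower the fluorescent signal which means gametocytes are killed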; details: P. falciparum 3D7 stage III-V gametocytes, alamarBlue, 72 h; max response: stronger effect = lower value
How it was run: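 Stage III-V P. falciparum 3D7 gametocytes, 20,000 per well, were exposed to compounds for 72 h at 37C, 5% CO2. AlamarBlue was then added for 24 h and viability was read as fluorescence at Ex 525/Em 598 nm.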

[2] = qHTS assay for measurement of the activity of small molecule inhibitors on Zika virus induced Caspase-3 activity in human iPSC derived neural progenitor cells (hNPCs) (AID 1224857); further: % of control where 0% means no effect; nearly all actives have a fitted effect of over 65% in size
How it was run: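 Human iPSC-derived neural progenitor cells pretreated 1 hr with compounds, then infected with Zika virus (2 FFU/cell) for 6 hours at 37 C. Caspase-3/7 measured by Caspase-Glo luminescence; % inhibition calculated from induction scaled to uninfected (0%) and infected (100%) wells.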

[3] = qHTS assay for measurement of the activity of small molecule inhibitors on Zika virus induced Caspase-3 activity in human astrocytoma cells (AID 1224859);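 further: plate controls were ZIKV-infected untreated cells for no effect and uninfected cells for full effect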
How it was run: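 SNB-19 astrocytoma cells, 250/well, pretreated 1 h with compounds, then Zika virus at 2 FFU/cell for 6 h at 37 C; Caspase-Glo 3/7 luminescence after 30 min; percent inhibition normalised to uninfected and infected controls.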

[4] = qHTS assay to identify small molecule inhibitors of chordoma cells - UCH-2 (AID 1259356); further: series mostly up to about 46 µM; on the % scale 0 is the no-effect control and ±100 the full control effect
[5] = P-glycoprotein substrates identified in KB-8-5-11 adenocarcinoma cell line, qHTS therapeutic library screen (AID 1346987); details: outcome: dose series up to 44.5 µM; further: series mostly up to about 44 µM; on the % scale 0 is the no-effect control and ±100 the full control effect; nearly all actives have a fitted effect of over 65% in size
How it was run: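 P-gp-mediated resistance screen: KB-8-5-11 cells treated 72 h with compounds in dose-response. CellTiter-Glo viability.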

[6] = NS1 protein of Zika virus - qHTS assay to identify small molecule inhibitors in human HEK 293 cells (AID 1347053);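 further: series mostly up to about 46 µM; plate controls were infected untreated cells for no effect and uninfected cells for full effect; nearly all actives have a fitted effect of over 55% in size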
How it was run: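 HEK 293 cells pretreated with compound for 1 h, then infected with ZIKV MR766 (MOI 0.5) for 24 h at 37 C. NS1 detected by TR-FRET with two anti-NS1 antibodies; normalized to uninfected (0%) and infected (100%) wells.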

[7] = qHTS of pediatric cancer cell lines to identify multiple opportunities for drug repurposing: Primary screen for TC32 cells (AID 1347089); further: on the % scale 0 is the no-effect control and ±100 the full control effect; nearly all actives have a fitted effect of over 60% in size
How it was run: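 A viability screen of TC32 cells was run over 48 h, with primary MIPE doses spanning 0.78 nM–46 µM and NPC doses 0.59 nM–46 µM. ATP luminescence (CellTiter-Glo) served as the read-out.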

[8] = qHTS of pediatric cancer cell lines to identify multiple opportunities for drug repurposing: Primary screen for DAOY cells (AID 1347090);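 further: series mostly up to about 46 µM; plate controls were DMSO for no effect and bortezomib for full effect; nearly all actives have a fitted effect of over 55% in size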
How it was run: (§1)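 Viability measured as metabolically active cells via CellTiter-Glo luminescence following 48 hours of compound exposure, 11-point dilutions in confirmatory testing. 500-1,000 cells/well plated 5 hours before dosing; controls were DMSO and 2.3 µM bortezomib.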

[9] = qHTS of pediatric cancer cell lines to identify multiple opportunities for drug repurposing: Primary screen for SJ-GBM2 cells (AID 1347091);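 further: plate controls were DMSO neutral control for no effect and bortezomib for full effect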
How it was run: as §1

[10] = qHTS assay for cell viability of HEK293 cells (AID 743288); details: ATP luminescence (CellTiter-Glo), 18 h, stronger effect = lower value; further: on the % scale 0 is the no-effect control and ±100 the full control effect; nearly all actives have a fitted effect of over 50% in size
How it was run: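 Luminescent ATP quantitation served as the viability read-out. Cells (parental HEK293, 2,000/well) received compounds after at least 5 h at 37 C and were exposed for 18 h before a 30 min room-temperature reagent step.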

[11] = qHTS assay for cell viability of the p53RE-bla HCT-116 cell line (AID 743292); further: on the % scale 0 is the no-effect control and ±100 the full control effect; nearly all actives have a fitted effect of over 55% in size
How it was run: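 HCT-116 p53RE-bla cells seeded 4,000/well; 5 h at 37 C; compound (DMSO) added; 16 h at 37 C; CellTiter-Glo added, 30 min RT; luminescence read.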

[12] = qHTS assay to identify small molecule inhibitors of chordoma cells - UCH-1 (AID 1259355); further: on the % scale 0 is the no-effect control and ±100 the full control effect; nearly all actives have a fitted effect of over 55% in size
How it was run: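 Cells (800/well) were seeded and left overnight at 37 C, 5% CO2, then treated with drugs at 15 concentrations plus a combination mix of auranofin, camptothecin, doxorubicin, rubitecan and topotecan. Viability after 48hr was read by CellTiter-Glo luminescence.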

Measured: max response

CC(=O)Nc1ccc(OCCOCCOc2ccc(NC(C)=O)cc2)cc1
inactive: [1] 1.8% | [2] | [3] | [4] | [5] | [6] | [7] | [8] | [9]

CO[C@@]1(NC(=O)C(C(=O)O)c2ccc(O)cc2)C(=O)N2C(C(=O)O)=C(CSc3nnnn3C)CO[C@@H]21 (some centres undefined)
inactive: [1] 2.23% | [2] | [3] | [4] | [5] | [6] | [7] | [8] | [9]

C[C@]1(Cn2ccnn2)[C@H](C(=O)O)N2C(=O)C[C@H]2S1(=O)=O
inactive: [1] 9.4% | [2] | [3] | [5] | [6] | [7] | [8]

CNc1c2c(nn1C)CCCC2
inactive: [1] 6.79% | [2] | [3] | [4] | [5] | [6] | [7] | [8] | [9]

Cn1cc(C(=O)[C@@H]2CCc3nc[nH]c3C2)c2ccccc21
inactive: [1] -8.94% | [2] | [3] | [4] | [5] | [7]

CC[N+](C)(CC)CCOC(=O)C1c2ccccc2Oc2ccccc21
inactive: [1] 7.42% | [2] | [3] | [4] | [5] | [6] | [7]

O=C1c2cccc(O)c2C(=O)c2c(O)cccc21
inactive: [1] 2.37% | [10] -10.2% | [11] | [2] | [3] | [12] | [6] | [7] | [8] | [9]

CC(N)CCCC(C)(C)O (centres undefined)
inactive: [1] -9.78% | [2] | [3] | [4] | [5] | [6] | [7] | [9]

CC[C@H](C)[C@H](N)C(=O)O
inactive: [1] -11.6% | [2] | [3] | [4] | [5] | [6] | [7] | [8] | [9]

Cc1c(NC(C)C)c(=O)n(-c2ccccc2)n1C
inactive: [1] -2.3% | [2] | [3] | [4] | [5] | [6] | [7] | [8] | [9]

CCOC(=O)[C@H](CCc1ccccc1)N[C@@H](C)C(=O)N1CCC[C@H]1C(=O)O
inactive: [1] -2.72% | [2] | [3] | [4] | [5] | [6] | [7] | [8] | [9]

CC1(c2ccccc2)OC(C(=O)O)=CC1=O (centres undefined)
inactive: [1] 25.1% | [2] | [3] | [4] | [5] | [6] | [7] | [8] | [9]

O=C(O)CCC(=O)O
inactive: [1] 4.69% | [2] | [3] | [4] | [5] | [6] | [7] | [8] | [9]

CC(=O)N1C[C@H](O)C[C@H]1C(=O)O
inactive: [1] 11.8% | [2] | [3] | [4] | [5] | [6] | [7] | [8] | [9]

NC(=O)CCCCC1CCSS1 (centres undefined)
inactive: [1] 0.706% | [2] | [12] | [4] | [5] | [6] | [7] | [8] | [9]

O[C@@H]1CO[C@H]2[C@@H]1OC[C@@H]2O
inactive: [1] -6.28% | [2] | [12] | [4] | [5] | [6] | [7] | [8] | [9]

O=C(O)c1ccccc1C(=O)Nc1ccc(S(=O)(=O)Nc2nccs2)cc1
inactive: [1] 31% | [2] | [12] | [4] | [5] | [6] | [7] | [8]

CC1(C)S[C@@H]2[C@H](N=CN3CCCCCC3)C(=O)N2[C@H]1C(=O)O
inactive: [1] -2.77% | [2] | [12] | [4] | [5] | [6] | [7] | [8] | [9]
